PubChem BioAssay (NCATS)
Records with an inconclusive call do not appear. Active and inactive are the calls of the source. Calls come from the whole dose curve; as a rule, active = well fitted curve in the direction sought with a large enough effect; inconclusive = small, poorly fitted or top-dose-only effect, or another doubt; inactive = no such curve, though single readings can be large; an effect the other way counts as inactive or inconclusive.

Key:
UISO = assay: qHTS assay to identify novel small-molecules to repurpose for Merkel cell carcinoma treatment (AID 1296009); details: MCC and control cell lines, CellTiter-Glo viability, 72 h; series mostly up to 46 µM; note: nearly all actives have a fitted effect of over 60% in size
How it was run: (§1)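 Cell viability measured by CellTiter-Glo following 72 hr compound treatment at 37 degree celsius, with NPC and MIPE libraries tested in 8- and 11-point concentration series.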

WaGa = assay: as above; details: MCC and control cell lines, CellTiter-Glo viability, 72 h; series mostly up to 46 µM
How it was run: as §1

C33A = assay: Primary qHTS to identify gynecologic anti-cancer compounds using libraries of approved drugs and bioactive compounds (AID 1345084); details: Gynecologic cancer cell panel viability, ATPlite luminescence, 48 h; series mostly up to 57.5 µM; note: nearly all actives have a fitted effect of over 55% in size
How it was run: (§2)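 ATP-based viability (ATPlite), 1,000 cells/well, 16 h pre-incubation, 48 h compound at 37 C, 5% CO2, 15 min RT before read.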

CAOV3 = assay: as above; details: Gynecologic cancer cell panel viability, ATPlite luminescence, 48 h; series mostly up to 57.5 µM
How it was run: as §2

CASKI = assay: as above; details: Gynecologic cancer cell panel viability, ATPlite luminescence, 48 h; series mostly up to 57.5 µM
How it was run: as §2

Es-2 = assay: as above; details: Gynecologic cancer cell panel viability, ATPlite luminescence, 48 h; series mostly up to 57.5 µM
How it was run: as §2

HeLa = assay: as above; details: Gynecologic cancer cell panel viability, ATPlite luminescence, 48 h; series mostly up to 57.5 µM
How it was run: as §2

Hek293T = assay: as above; details: Gynecologic cancer cell panel viability, ATPlite luminescence, 48 h, control line for the selectivity index; series mostly up to 57.5 µM
How it was run: as §2

JEG-3 = assay: as above; details: Gynecologic cancer cell panel viability, ATPlite luminescence, 48 h; series mostly up to 57.5 µM
How it was run: as §2

OV90 = assay: as above; details: Gynecologic cancer cell panel viability, ATPlite luminescence, 48 h; series mostly up to 57.5 µM
How it was run: as §2

Measured: Potency

C[C@]12C=CC(=O)C=C1CC[C@H]1[C@@H]3C[C@@H](O)[C@](O)(C(=O)CO)[C@@]3(C)C[C@H](O)[C@@]12F
inactive: UISO | WaGa | C33A | CAOV3 | CASKI | Es-2 | HeLa | Hek293T | JEG-3 | OV90

CN(C)CCOC(=O)COc1ccc(Cl)cc1
inactive: UISO | WaGa | C33A | CAOV3 | CASKI | Es-2 | HeLa | Hek293T | JEG-3 | OV90

NS(=O)(=O)c1cc2c(cc1Cl)NC(C1CC3C=CC1C3)NS2(=O)=O (stereo not given)
inactive: UISO | WaGa | C33A | CAOV3 | CASKI | Es-2 | HeLa | Hek293T | JEG-3 | OV90

CCN(CC)CC(=O)Nc1c(C)cccc1C
inactive: UISO | WaGa | C33A | CAOV3 | CASKI | Es-2 | HeLa | Hek293T | JEG-3 | OV90

c1cnc(N2CCN(Cc3ccc4c(c3)OCO4)CC2)nc1
inactive: UISO | WaGa | C33A | CAOV3 | CASKI | Es-2 | HeLa | Hek293T | JEG-3 | OV90

CCN(Cc1ccncc1)C(=O)C(CO)c1ccccc1 (stereo not given)
inactive: UISO | WaGa | C33A | CAOV3 | CASKI | Es-2 | HeLa | Hek293T | JEG-3 | OV90

CN(C)[C@@H]1C(=O)C(C(N)=O)=C(O)[C@@]2(O)C(=O)C3=C(O)c4c(O)ccc(Cl)c4[C@@H](O)[C@H]3C[C@@H]12
inactive: UISO | WaGa | C33A | CAOV3 | CASKI | Es-2 | HeLa | Hek293T | JEG-3 | OV90

CCCCOCCOCCOCc1cc2c(cc1CCC)OCO2
inactive: UISO | WaGa | C33A | CAOV3 | CASKI | Es-2 | HeLa | Hek293T | JEG-3 | OV90

CCOC(=O)c1cnc2c(cnn2CC)c1NN=C(C)C
inactive: UISO | WaGa | C33A | CAOV3 | CASKI | Es-2 | HeLa | Hek293T | JEG-3 | OV90

CCCNC(C)C(=O)Nc1ccccc1C (stereo not given)
inactive: UISO | WaGa | C33A | CAOV3 | CASKI | Es-2 | HeLa | Hek293T | JEG-3 | OV90

Cc1nc2c([nH]1)c(=O)n(C)c(=O)n2Cc1ccco1
inactive: UISO | WaGa | C33A | CAOV3 | CASKI | Es-2 | HeLa | Hek293T | JEG-3 | OV90

CC(=O)OCC1=C(C(=O)O)N2C(=O)[C@@H](NC(=O)Cc3cccs3)[C@H]2SC1
inactive: UISO | WaGa | C33A | CAOV3 | CASKI | Es-2 | HeLa | Hek293T | JEG-3 | OV90

Cc1ccc(=O)n(-c2ccccc2)c1
inactive: UISO | WaGa | C33A | CAOV3 | CASKI | Es-2 | HeLa | Hek293T | JEG-3 | OV90

CCCOc1ccccc1-c1nc2n[nH]nc2c(=O)[nH]1
inactive: UISO | WaGa | C33A | CAOV3 | CASKI | Es-2 | HeLa | Hek293T | JEG-3 | OV90

CCCN1C[C@H](CSC)C[C@@H]2c3cccc4[nH]cc(c34)C[C@H]21
inactive: UISO | WaGa | C33A | CAOV3 | CASKI | Es-2 | Hek293T | JEG-3 | OV90

CN(C)CC[C@@H](c1ccc(Br)cc1)c1ccccn1
inactive: UISO | WaGa | C33A | CAOV3 | CASKI | Es-2 | Hek293T | JEG-3

C[C@]12CCC(=O)C=C1CC[C@@H]1[C@@H]2CC[C@@]2(C)[C@H]1CC[C@]2(O)C(=O)CO
inactive: UISO | WaGa | C33A | CAOV3 | CASKI | Es-2 | HeLa | Hek293T | JEG-3 | OV90

N[C@@H](COP(=O)(O)O)C(=O)O
inactive: UISO | WaGa | C33A | CAOV3 | CASKI | Es-2 | HeLa | Hek293T | JEG-3 | OV90

FC(F)(F)c1ccccc1-n1ccnc1
inactive: UISO | WaGa | C33A | CAOV3 | CASKI | Es-2 | Hek293T | JEG-3 | OV90

CCN(CC)CCNC(=O)c1cc(S(C)(=O)=O)ccc1OC
inactive: UISO | WaGa | C33A | CAOV3 | CASKI | Es-2 | HeLa | JEG-3 | OV90

CCCN(CCC)C(=O)C(CCC(=O)O)NC(=O)c1ccccc1 (stereo not given)
inactive: UISO | WaGa | C33A | CAOV3 | CASKI | Es-2 | HeLa | Hek293T | JEG-3 | OV90

Cc1ccc(S(=O)(=O)NC(=O)NN2CCCCCC2)cc1
inactive: UISO | WaGa | C33A | CAOV3 | CASKI | Es-2 | HeLa | Hek293T | JEG-3 | OV90
